How the values were obtained:
Assay in all cases: HT-SELEX; 20 mM HEPES pH 7, 140 mM KCl, 5 mM NaCl, 1 mM K2HPO4, 2 mM MgSO4, 100 uM EGTA, ZnSO4, 0.1% Tween20; room temperature, 1 h; high values mean tight binding
Conditions in all cases: protein: ivt; tags: eGFP (N-terminal); dsDNA, one strand shown
[1] = biological target: ZNF721 full-length (Homo sapiens, UniProt Q8TF20-2 1-923)
In short: (§1)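 Full-length or DNA-binding-domain forms of a tagged transcription factor were produced in HEK293 lysate or cell-free extract and immobilised on beads. Incubation with a randomized 40-base DNA library ran for 1 h at room temperature in HEPES/KCl low-stringency buffer with Tween20, after which bound DNA was washed, heat-eluted, PCR-amplified over successive cycles and Illumina-sequenced. Binding strength is given as the relative k-mer count in selected reads, higher for tighter binding.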

[2] = biological target: ZNF721 DBD1 (Homo sapiens, UniProt Q8TF20-2 29-461)
Sequence of ZNF721 DBD1 (Q8TF20 17-449): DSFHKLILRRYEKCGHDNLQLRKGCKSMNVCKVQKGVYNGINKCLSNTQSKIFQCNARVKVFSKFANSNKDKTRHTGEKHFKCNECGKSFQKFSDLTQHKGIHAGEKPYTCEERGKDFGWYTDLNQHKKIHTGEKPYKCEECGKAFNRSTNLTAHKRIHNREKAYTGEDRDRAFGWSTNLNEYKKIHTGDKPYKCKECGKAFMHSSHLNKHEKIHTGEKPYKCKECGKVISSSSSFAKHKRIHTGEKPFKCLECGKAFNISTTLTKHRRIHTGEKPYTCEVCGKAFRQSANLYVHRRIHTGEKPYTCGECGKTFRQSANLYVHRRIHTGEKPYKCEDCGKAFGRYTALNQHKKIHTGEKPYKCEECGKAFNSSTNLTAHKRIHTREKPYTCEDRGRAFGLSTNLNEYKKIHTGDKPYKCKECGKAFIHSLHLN
In short: as §1

[3] = biological target: ZNF721 DBD2 (Homo sapiens, UniProt Q8TF20-2 395-923)
Sequence of ZNF721 DBD2 (Q8TF20 383-911): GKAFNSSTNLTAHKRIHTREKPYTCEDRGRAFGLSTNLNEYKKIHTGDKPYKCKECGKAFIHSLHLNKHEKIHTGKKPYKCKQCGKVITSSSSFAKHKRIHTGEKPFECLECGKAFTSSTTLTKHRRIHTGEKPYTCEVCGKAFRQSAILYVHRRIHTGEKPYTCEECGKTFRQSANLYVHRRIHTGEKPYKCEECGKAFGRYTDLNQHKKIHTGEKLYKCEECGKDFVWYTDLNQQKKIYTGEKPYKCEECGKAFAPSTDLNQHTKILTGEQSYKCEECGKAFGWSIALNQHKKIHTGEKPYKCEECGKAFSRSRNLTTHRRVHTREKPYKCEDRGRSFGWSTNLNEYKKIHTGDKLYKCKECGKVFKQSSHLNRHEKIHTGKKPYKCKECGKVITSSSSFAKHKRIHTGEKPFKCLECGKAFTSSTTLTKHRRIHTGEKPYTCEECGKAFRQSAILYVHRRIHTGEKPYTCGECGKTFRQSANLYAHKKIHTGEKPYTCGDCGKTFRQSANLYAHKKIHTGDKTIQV
In short: as §1

Sequence of ZNF721 full-length (Q8TF20 other isoform, or with tags, fused parts or gaps): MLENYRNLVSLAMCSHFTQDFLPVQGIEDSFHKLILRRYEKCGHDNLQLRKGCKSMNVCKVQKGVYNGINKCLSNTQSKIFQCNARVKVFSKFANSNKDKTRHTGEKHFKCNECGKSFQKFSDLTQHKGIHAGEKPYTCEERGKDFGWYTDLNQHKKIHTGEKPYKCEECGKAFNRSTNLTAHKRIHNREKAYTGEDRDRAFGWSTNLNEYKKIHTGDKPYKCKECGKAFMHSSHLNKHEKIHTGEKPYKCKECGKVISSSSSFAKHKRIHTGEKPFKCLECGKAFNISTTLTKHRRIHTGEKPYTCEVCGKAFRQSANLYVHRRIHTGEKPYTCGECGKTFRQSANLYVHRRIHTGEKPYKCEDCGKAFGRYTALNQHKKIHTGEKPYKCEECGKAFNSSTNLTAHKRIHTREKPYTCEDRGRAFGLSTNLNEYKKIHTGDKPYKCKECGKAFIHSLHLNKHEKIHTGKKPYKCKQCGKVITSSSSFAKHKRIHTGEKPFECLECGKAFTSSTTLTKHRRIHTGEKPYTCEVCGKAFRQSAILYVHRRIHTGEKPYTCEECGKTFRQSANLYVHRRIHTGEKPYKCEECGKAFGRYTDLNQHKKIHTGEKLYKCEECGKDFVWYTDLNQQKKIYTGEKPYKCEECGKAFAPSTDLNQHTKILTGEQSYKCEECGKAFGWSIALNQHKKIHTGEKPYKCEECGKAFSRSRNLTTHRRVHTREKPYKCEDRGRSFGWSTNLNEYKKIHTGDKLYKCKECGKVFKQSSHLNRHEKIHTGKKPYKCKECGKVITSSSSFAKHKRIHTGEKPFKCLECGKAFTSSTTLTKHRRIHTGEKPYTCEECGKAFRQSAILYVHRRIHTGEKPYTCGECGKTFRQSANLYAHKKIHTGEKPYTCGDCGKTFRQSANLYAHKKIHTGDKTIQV

Sequence: AAAAACAAGC
- binding signal [1]: 0.123 relative 10-mer count
- binding signal [2]: 0.0116 relative 10-mer count
- binding signal [3]: 0.0483 relative 10-mer count

Sequence: CCACCCCGCC
- binding signal [1]: 0.263 relative 10-mer count
- binding signal [2]: 0.00894 relative 10-mer count
- binding signal [3]: 0.00503 relative 10-mer count

Sequence: CCCAACCCCA
- binding signal [1]: 0.132 relative 10-mer count
- binding signal [2]: 0.00459 relative 10-mer count
- binding signal [3]: 0.00372 relative 10-mer count

Sequence: GGGGTGGGCA
- binding signal [1]: 0.11 relative 10-mer count
- binding signal [2]: 0.00381 relative 10-mer count
- binding signal [3]: 0.00395 relative 10-mer count

Sequence: CGCCCCCCTC
- binding signal [1]: 0.116 relative 10-mer count
- binding signal [2]: 0.00422 relative 10-mer count
- binding signal [3]: 0.00204 relative 10-mer count

Sequence: AGGTGGGGGG
- binding signal [1]: 0.157 relative 10-mer count
- binding signal [2]: 0.0067 relative 10-mer count
- binding signal [3]: 0.00527 relative 10-mer count

Sequence: ACCTCCCACC
- binding signal [1]: 0.113 relative 10-mer count
- binding signal [2]: 0.00578 relative 10-mer count
- binding signal [3]: 0.00348 relative 10-mer count

Sequence: ATGGGTGGGG
- binding signal [1]: 0.109 relative 10-mer count
- binding signal [2]: 0.00427 relative 10-mer count
- binding signal [3]: 0.00372 relative 10-mer count

Sequence: AAAAGCAGCA
- binding signal [1]: 0.304 relative 10-mer count
- binding signal [2]: 0.00578 relative 10-mer count
- binding signal [3]: 0.296 relative 10-mer count

Sequence: CCCCCACTCC
- binding signal [1]: 0.14 relative 10-mer count
- binding signal [2]: 0.00665 relative 10-mer count
- binding signal [3]: 0.00288 relative 10-mer count

Sequence: ACCCCACCCT
- binding signal [1]: 0.104 relative 10-mer count
- binding signal [2]: 0.005 relative 10-mer count
- binding signal [3]: 0.00372 relative 10-mer count

Sequence: CCTCCCCCCG
- binding signal [1]: 0.143 relative 10-mer count
- binding signal [2]: 0.00541 relative 10-mer count
- binding signal [3]: 0.00348 relative 10-mer count

Sequence: CAGCCCCCCC
- binding signal [1]: 0.103 relative 10-mer count
- binding signal [2]: 0.00284 relative 10-mer count
- binding signal [3]: 0.0267 relative 10-mer count

Sequence: CCCACAACCC
- binding signal [1]: 0.106 relative 10-mer count
- binding signal [2]: 0.00431 relative 10-mer count
- binding signal [3]: 0.00348 relative 10-mer count

Sequence: ACCCCGCCAC
- binding signal [1]: 0.107 relative 10-mer count
- binding signal [2]: 0.00482 relative 10-mer count
- binding signal [3]: 0.00264 relative 10-mer count

Sequence: CCCTGCCCCC
- binding signal [1]: 0.166 relative 10-mer count
- binding signal [2]: 0.00642 relative 10-mer count
- binding signal [3]: 0.00264 relative 10-mer count

Sequence: GCACCCACCC
- binding signal [1]: 0.107 relative 10-mer count
- binding signal [2]: 0.00523 relative 10-mer count
- binding signal [3]: 0.00479 relative 10-mer count

Sequence: ACAAAAAAAG
- binding signal [1]: 0.12 relative 10-mer count
- binding signal [2]: 0.0121 relative 10-mer count
- binding signal [3]: 0.0533 relative 10-mer count

Sequence: AGAAAAAACA
- binding signal [1]: 0.12 relative 10-mer count
- binding signal [2]: 0.00211 relative 10-mer count
- binding signal [3]: 0.0902 relative 10-mer count

Sequence: CCCTCCTCCC
- binding signal [1]: 0.179 relative 10-mer count
- binding signal [2]: 0.00927 relative 10-mer count
- binding signal [3]: 0.00479 relative 10-mer count

Sequence: ACCCCACCTC
- binding signal [1]: 0.104 relative 10-mer count
- binding signal [2]: 0.00527 relative 10-mer count
- binding signal [3]: 0.0024 relative 10-mer count

Sequence: CCGCCCCTCC
- binding signal [1]: 0.151 relative 10-mer count
- binding signal [2]: 0.00624 relative 10-mer count
- binding signal [3]: 0.00312 relative 10-mer count

Sequence: AACAGGGTAT
- binding signal [1]: 0.138 relative 10-mer count
- binding signal [2]: 0.00119 relative 10-mer count
- binding signal [3]: 0.2 relative 10-mer count

Sequence: CCACACACCC
- binding signal [1]: 0.105 relative 10-mer count
- binding signal [2]: 0.00321 relative 10-mer count
- binding signal [3]: 0.00312 relative 10-mer count

Sequence: AGCGTCTCCA
- binding signal [1]: 0.271 relative 10-mer count
- binding signal [2]: 0.0472 relative 10-mer count
- binding signal [3]: 0.388 relative 10-mer count

Sequence: CCACCACCCC
- binding signal [1]: 0.455 relative 10-mer count
- binding signal [2]: 0.0194 relative 10-mer count
- binding signal [3]: 0.00419 relative 10-mer count

Sequence: CCGCCCCCCG
- binding signal [1]: 0.128 relative 10-mer count
- binding signal [2]: 0.0039 relative 10-mer count
- binding signal [3]: 0.0024 relative 10-mer count

Sequence: CCCCGCCCAC
- binding signal [1]: 0.202 relative 10-mer count
- binding signal [2]: 0.00771 relative 10-mer count
- binding signal [3]: 0.00407 relative 10-mer count

Sequence: CCCCCGCCTC
- binding signal [1]: 0.119 relative 10-mer count
- binding signal [2]: 0.00509 relative 10-mer count
- binding signal [3]: 0.0036 relative 10-mer count

Sequence: CCCCCCCACC
- binding signal [1]: 0.358 relative 10-mer count
- binding signal [2]: 0.0144 relative 10-mer count
- binding signal [3]: 0.00791 relative 10-mer count

Sequence: CCCGCCCCCC
- binding signal [1]: 0.264 relative 10-mer count
- binding signal [2]: 0.00982 relative 10-mer count
- binding signal [3]: 0.0018 relative 10-mer count

Sequence: CCACCGCCCA
- binding signal [1]: 0.131 relative 10-mer count
- binding signal [2]: 0.00477 relative 10-mer count
- binding signal [3]: 0.00575 relative 10-mer count

Sequence: ACCACCACCC
- binding signal [1]: 0.189 relative 10-mer count
- binding signal [2]: 0.00679 relative 10-mer count
- binding signal [3]: 0.00611 relative 10-mer count

Sequence: CCCCATCCCC
- binding signal [1]: 0.231 relative 10-mer count
- binding signal [2]: 0.0083 relative 10-mer count
- binding signal [3]: 0.0036 relative 10-mer count

Sequence: CACCCCCCCG
- binding signal [1]: 0.131 relative 10-mer count
- binding signal [2]: 0.00252 relative 10-mer count
- binding signal [3]: 0.003 relative 10-mer count

Sequence: CCTCCACCCA
- binding signal [1]: 0.111 relative 10-mer count
- binding signal [2]: 0.00505 relative 10-mer count
- binding signal [3]: 0.00527 relative 10-mer count

Sequence: AGGGGAGGGG
- binding signal [1]: 0.13 relative 10-mer count
- binding signal [2]: 0.00665 relative 10-mer count
- binding signal [3]: 0.00479 relative 10-mer count

Sequence: CCAACCCCAC
- binding signal [1]: 0.128 relative 10-mer count
- binding signal [2]: 0.00482 relative 10-mer count
- binding signal [3]: 0.00288 relative 10-mer count

Sequence: CACCCGCCCC
- binding signal [1]: 0.188 relative 10-mer count
- binding signal [2]: 0.0066 relative 10-mer count
- binding signal [3]: 0.00108 relative 10-mer count

Sequence: AAGCGTCTCC
- binding signal [1]: 0.163 relative 10-mer count
- binding signal [2]: 0.084 relative 10-mer count
- binding signal [3]: 0.0107 relative 10-mer count

Sequence: CCGCCACCCA
- binding signal [1]: 0.107 relative 10-mer count
- binding signal [2]: 0.00523 relative 10-mer count
- binding signal [3]: 0.00276 relative 10-mer count

Sequence: GCATACCCAC
- binding signal [1]: 0.132 relative 10-mer count
- binding signal [2]: 0.00899 relative 10-mer count
- binding signal [3]: 0.154 relative 10-mer count

Sequence: ACCCCATCCC
- binding signal [1]: 0.102 relative 10-mer count
- binding signal [2]: 0.00367 relative 10-mer count
- binding signal [3]: 0.0024 relative 10-mer count

Sequence: ATAAAAAAGC
- binding signal [1]: 0.12 relative 10-mer count
- binding signal [2]: 0.0221 relative 10-mer count
- binding signal [3]: 0.0443 relative 10-mer count

Sequence: AAAAAGCATA
- binding signal [1]: 0.182 relative 10-mer count
- binding signal [2]: 0.0303 relative 10-mer count
- binding signal [3]: 0.0372 relative 10-mer count

Sequence: CCGTCCCACC
- binding signal [1]: 0.123 relative 10-mer count
- binding signal [2]: 0.00546 relative 10-mer count
- binding signal [3]: 0.00312 relative 10-mer count

Sequence: CCACCATCCC
- binding signal [1]: 0.162 relative 10-mer count
- binding signal [2]: 0.0055 relative 10-mer count
- binding signal [3]: 0.00443 relative 10-mer count

Sequence: AACAAAAAAG
- binding signal [1]: 0.106 relative 10-mer count
- binding signal [2]: 0.00927 relative 10-mer count
- binding signal [3]: 0.0439 relative 10-mer count

Sequence: CCGCCCACCC
- binding signal [1]: 0.268 relative 10-mer count
- binding signal [2]: 0.0089 relative 10-mer count
- binding signal [3]: 0.0018 relative 10-mer count

Sequence: AGGGGGAGGG
- binding signal [1]: 0.145 relative 10-mer count
- binding signal [2]: 0.00752 relative 10-mer count
- binding signal [3]: 0.00515 relative 10-mer count

Sequence: CCCCCTCGCC
- binding signal [1]: 0.123 relative 10-mer count
- binding signal [2]: 0.0061 relative 10-mer count
- binding signal [3]: 0.00288 relative 10-mer count

Sequence: CAGCGTACCC
- binding signal [1]: 0.239 relative 10-mer count
- binding signal [2]: 0.00229 relative 10-mer count
- binding signal [3]: 0.41 relative 10-mer count

Sequence: CCCCCTCCCA
- binding signal [1]: 0.157 relative 10-mer count
- binding signal [2]: 0.00784 relative 10-mer count
- binding signal [3]: 0.00455 relative 10-mer count

Sequence: CCTCGCCCCC
- binding signal [1]: 0.123 relative 10-mer count
- binding signal [2]: 0.00592 relative 10-mer count
- binding signal [3]: 0.00144 relative 10-mer count

Sequence: CCCCGCCTCC
- binding signal [1]: 0.175 relative 10-mer count
- binding signal [2]: 0.00738 relative 10-mer count
- binding signal [3]: 0.00216 relative 10-mer count

Sequence: AAAAAAGCAG
- binding signal [1]: 0.862 relative 10-mer count
- binding signal [2]: 0.0227 relative 10-mer count
- binding signal [3]: 0.588 relative 10-mer count

Sequence: AAGCGTATCC
- binding signal [1]: 0.108 relative 10-mer count
- binding signal [2]: 0.0756 relative 10-mer count
- binding signal [3]: 0.00863 relative 10-mer count

Sequence: CCAAAAAAAC
- binding signal [1]: 0.106 relative 10-mer count
- binding signal [2]: 0.0017 relative 10-mer count
- binding signal [3]: 0.082 relative 10-mer count

Sequence: CCCCCCACCC
- binding signal [1]: 0.415 relative 10-mer count
- binding signal [2]: 0.0187 relative 10-mer count
- binding signal [3]: 0.0036 relative 10-mer count

Sequence: AGCGTATCCT
- binding signal [1]: 0.146 relative 10-mer count
- binding signal [2]: 0.0287 relative 10-mer count
- binding signal [3]: 0.192 relative 10-mer count
